About 17,000 (4.7%) of roughly 360,000 compounds were called active. Roughly 5% stayed inconclusive and do not appear here. This is one part of a sample in which actives are shown more often than they occur. Values without a mark were called inactive. Cut-off read from the data, not from the text of the source: active = activity change below about -50%; inconclusive = mostly about -30% to -49%; inactive = weaker than that.
% is set by controls: 0 for no effect and ±100 for the full control effect.

The nature of the experiment: qHTS for Inhibitors of Inflammasome Signaling: IL-1-beta AlphaLISA Primary Screen. As to conditions: THP-1 LPS/ATP IL-1B secretion, 16 h; at 57.5 µM, active compounds read low. The essentials:
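THP-1 cells pretreated 1 hr with compounds (up to 57.5 uM final), then stimulated with LPS (250 ng/mL final) plus ATP (1.25 mM final); secreted IL-1B measured by AlphaLISA after 16 hr, decreased signal indicating inhibition.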
In general terms: Quantitative high-throughput screening tests each substance at several concentrations.
`CCC(=O)NCc1cc(-c2nn(C)c(=O)c3ccccc23)ccc1OC`: the activity change is -12.6%.

For `COc1cccc(NC(=O)CN(C)C(=O)/C=C/c2cn(-c3ccccc3)nc2-c2cccs2)c1`, the activity change was -24.8%.

With `CCOC1=C2[C@@H](CN(S(=O)(=O)c3ccc(C)cc3)[C@H]2c2ccccc2F)[C@H]2C(=O)N(Cc3ccccc3)C(=O)[C@H]2C1`, the activity change was 0.677%.

As for `COc1ccc(NC(=O)C(=O)NCC(=O)Nc2cccc(C(F)(F)F)c2)cc1`, the activity change is 10.7%.

`COc1ccccc1OCCC(=O)OCC(=O)NCc1ccccc1`: the activity change is 18%.

On to `COc1ccc(C(=O)COC(=O)COc2ccc(C)c(C)c2)cc1`, for which the activity change was 6.77%.

Consider `CC(C)c1ccccc1OCC(O)CN(CC(O)COc1cccc2ccccc12)C(C)C` (stereo not given), for which the activity change was -104% (active).

For the compound `CN(C)c1cccc(NC(=O)c2ccc(-c3ccc(F)c(F)c3)c3ccoc23)c1`, the activity change was -82.3% (active).

Turning to `CCOc1nc(NCCN2CCOCC2)nc(Nc2ccc(C)cc2)n1`, the activity change was -27.7%.

For the compound `Cc1cnc(NC(=O)c2ccccn2)s1`, the activity change is -99.9% (active).

Take `COc1ccc(NC(=O)C[C@H]2C(=O)N(CCc3ccccc3)C[C@@H]2C)cc1`: the activity change was -9.78%.

Turning to `Nc1ccccc1-c1nc2ccncc2[nH]1`, the activity change is -6.01%.

As to `CC1CC(C)CN(c2ccc(S(=O)(=O)N3CCOCC3)cc2)C1` (stereo not given), the activity change was -9.62%.

As to `Cc1oc(C)c(C(=O)NCCCC(=O)O)c1C(=O)NCCCC(=O)O`, the activity change is 18.8%.

Turning to `CC(=O)Nc1ccccc1OC(C)C(=O)N1CCC(C)CC1` (stereo not given), the activity change was 26.5%.

`CSc1ccc(CCNC(=O)CS(=O)(=O)Cc2nc(-c3ccccc3F)oc2C)cc1`: the activity change is 9.85%.

Take `Cc1cc(NC(=O)/C=C/C(=O)N(c2ccccc2C)C(C(=O)NC2CCCC2)c2ccc(F)cc2)no1` (stereo not given): the activity change is -95.1% (active).

As for `CCn1nc(C)c(CN2CCN(Cc3ccc(OC)c(C)c3C)C(CCO)C2)c1C` (stereo not given), the activity change is 9.61%.

Consider `Cc1cc(C)n2nc(SCC(=O)NC(=O)NCc3ccco3)nc2n1`, for which the activity change was 34.3%.

`CC[C@@H]1CC2=C(C(=O)OC(C)(C)O2)[C@@H](CC)O1`: the activity change was 22.9%.

As to `CCc1nc2c(OCCOc3ccccc3)cccn2c1N(C)C(=O)c1cccs1`, the activity change was -18.6%.

As for `CCn1c(NCCc2ccc(OC)c(OC)c2)nc2c1c(=O)n(C)c(=O)n2C`, the activity change was 5.08%.

Consider `O=C(Nc1cccc(-c2cscn2)c1)C1CCN(Cc2ccsc2)CC1`, for which the activity change is -28.7%.

In the case of `COc1ccc(-c2nc3cc(C)ccn3c2NC2CCCCC2)cc1SC1CCCCC1`, the activity change is -85% (active).

Turning to `CC(C)(C)NC(=O)C(CCc1ccccc1)n1c(=O)c(-c2ccccc2)nc2ccccc21` (stereo not given), the activity change was 0%.

On to `OC(c1ccccc1)c1nc(/C=C/c2ccc(C(F)(F)F)cc2)cs1` (stereo not given), for which the activity change is 15.3%.

For the compound `COc1ccc(S(=O)(=O)N2CCN(C(=S)NCC3CCCO3)CC2)cc1OC` (stereo not given), the activity change was 41.3%.

In the case of `FC(F)(F)c1nc(-c2ccccc2)ncc1-c1nnnn1-c1ccccc1`, the activity change is -66.2% (active).

As for `NS(=O)(=O)c1ccc(CCNC(=S)Nc2ccc(S(N)(=O)=O)cc2)cc1`, the activity change was -3.65%.

For the compound `COC(=O)c1ccc(CN2C(=O)C(Cc3ccccc3)ON=C2c2ncccc2C)o1` (stereo not given), the activity change was 0%.

On to `Cc1ccc(S(=O)(=O)N2CCOCC2)cc1C(=O)Nc1ccccc1N1CCCC1`, for which the activity change is -1.43%.

With `O=C(NCCOc1ccccc1)c1ccccc1F`, the activity change is -17.7%.

For `CCOc1ccc(N2C(=O)CC(N(CCc3ccc(OC)c(OC)c3)C(=S)Nc3ccccc3)C2=O)cc1` (stereo not given), the activity change was 44.8%.

Turning to `O=C(Nc1ccc(C2CC2(Cl)Cl)cc1)c1cccc([N+](=O)[O-])c1` (stereo not given), the activity change is -90.4% (active).

For `O=C(/C=C/c1ccc(Cl)cc1Cl)c1cccnc1`, the activity change is -59.5% (active).

For the compound `CC1(c2ccccc2)NC(=O)N(CC(=O)Nc2cc(Cl)ccc2N2CCOCC2)C1=O` (stereo not given), the activity change was 1.47%.

In the case of `CCC(C)CN1C(=O)CSCC1(C)C(=O)NCc1ccccc1` (stereo not given), the activity change is -5.63%.

Regarding `Clc1ccc2nc(CSc3ccccc3)cn2c1`, the activity change is -87.1% (active).

Consider `C[C@@H]1CC2=C(C(=O)OC(C)(C)O2)[C@@H](C2CC2)O1`, for which the activity change is 32.1%.

Take `CCCNC(=O)C1(C)CCN(C(=O)c2ccc(F)cc2Cl)C1` (stereo not given): the activity change is 16.4%.

Regarding `NC1=NC(=O)C2(COC(c3ccccc3Cl)OC2)S1` (stereo not given), the activity change is -5.39%.

Turning to `CC1(C(=O)NS(=O)(=O)c2ccc(C#N)cc2)CCN1C(=O)CC1CCCC1` (stereo not given), the activity change was 4.38%.

Regarding `Cc1cc(C(=O)NC2CCCc3c2cnn3-c2cccc(C)c2C)c(C)o1` (stereo not given), the activity change is -7.02%.

Regarding `CCC1NC(=O)c2cccnc2-n2c1nc1ccc(C)cc1c2=O` (stereo not given), the activity change was -3.64%.

Consider `COc1ccc(NC(=O)COC(=O)C2COc3ccccc3O2)cc1` (stereo not given), for which the activity change is 8.76%.

For the compound `O=C(NCc1ccccc1)C1C(=O)N(Cc2ccccc2)C(=O)C1C1(O)CCCC1` (stereo not given), the activity change is -0.107%.

As for `Nc1ncnc2c1ncn2[C@@H]1O[C@H](C(=O)N2CCSC2)[C@@H](O)[C@H]1O`, the activity change is 3.32%.

`C=CCC1(CC=C)CCCN1C(=O)c1cc(COc2ccc(-n3cncn3)cc2)on1`: the activity change was -59.7% (active).

Regarding `Cc1cccc(C)c1NC(=O)COC(=O)c1ccccc1O`, the activity change is 12.4%.

As for `CCc1c(C)sc(NC(=O)c2cccs2)c1C(N)=O`, the activity change is -92.1% (active).

Regarding `OC[C@@H]1CN(Cc2cccs2)C[C@H](n2cnc3c(Nc4ccccc4)ncnc32)O1`, the activity change is 8.21%.

Consider `CC1=NOC(=O)/C1=C\c1ccccc1`, for which the activity change is 11.9%.

For the compound `CCc1cc(C(=O)N(CC)CC(=O)Nc2c(F)cccc2F)sc1C`, the activity change was -0.176%.

In the case of `COc1ccccc1N1CCN(/N=C/c2ccc(O)cc2O)CC1`, the activity change was -21.9%.

As to `O=C(COC(=O)c1ccc[nH]c1=O)Nc1ccc2c(c1)OC(F)(F)O2`, the activity change was 23.1%.

For the compound `Cc1nn(-c2ccccc2)c(C)c1NC(=O)CCl`, the activity change is -95% (active).

Turning to `COc1cc(C2c3cc4c(cc3C(O)C3COC(=O)C23)OCO4)cc(OC)c1OC` (stereo not given), the activity change is -3.2%.

For the compound `CCOC(=O)C1=CC[C@@H](c2ccncc2)N(S(=O)(=O)c2ccc(C)cc2)C1`, the activity change is 57.8%.

For `CCOC(=O)C1CCCN(C(=O)c2cccc3ccccc23)CC1` (stereo not given), the activity change was 61.7%.

As for `Cc1cc(C)c2nc(N(CCN(C)C)C(=O)/C=C/c3cccs3)sc2c1`, the activity change was 16.5%.

With `CC1(c2cccc(N)c2)OCCO1`, the activity change was -13.4%.

Take `O=[N+]([O-])c1ccc(C(S(=O)(=O)Cc2ccccc2)S(=O)(=O)Cc2ccccc2)cc1`: the activity change is -14.4%.

In the case of `CC(=O)Nc1ccc(SCC(=O)NC(=O)c2ccc(Cl)cc2)cc1`, the activity change is -2.04%.

With `CCCCCCCCNS(=O)(=O)CCNC1CCCCC1`, the activity change is -65.1% (active).

Take `CCCCN1CC(N2CCN(Cc3cccc(C)c3)CC2)CS1(=O)=O` (stereo not given): the activity change is -1.82%.

As to `CC1CCC2(CC1)NC(=O)N(CC(=O)NCc1ccco1)C2=O` (stereo not given), the activity change was 5.54%.

As to `CCN1C[C@@H]2[C@@H]3C(=O)N(Cc4ccccc4)C(=O)[C@@H]3[C@](C)(C1=O)N2C(=O)c1ccc(C(C)(C)C)cc1`, the activity change is 0%.

`COc1ccc(OC)c(Nc2nc(-c3ccc(O)c(O)c3)cs2)c1`: the activity change was -70% (active).

Consider `COc1ccc(C(=O)OCC(=O)Nc2cc(C)on2)cc1F`, for which the activity change is 10.7%.

For the compound `COc1ccc(-n2cnc3cc(NCc4ccco4)ccc32)cc1`, the activity change was -17.9%.

For the compound `CN1CCN(Cc2c(O)ccc3c2oc(=O)c2ccccc23)CC1`, the activity change was -65.7% (active).

In the case of `C[C@@H]1CN([C@H](C)CO)C(=O)c2cc(Br)cnc2O[C@@H]1CN(C)Cc1cncnc1`, the activity change was -0.234%.

With `COc1ccc(-c2nnc(-c3ccc4ccccc4c3)o2)cc1`, the activity change was -20.9%.

For `Cc1ccc(N2C(=O)C(CC(=O)Nc3cccc(F)c3)N(CCc3ccncc3)C2=O)cc1` (stereo not given), the activity change is -0.0392%.

For the compound `C#CCN(C[C@@H]1[C@@H](OC(=O)NC2CC2)[C@@H](OC(=O)NC2CC2)Cn2c(=O)ccc(=O)n21)S(=O)(=O)c1ccc(C)cc1`, the activity change was -84.6% (active).

Regarding `S=c1[nH]nc(/C=C/c2ccccc2)o1`, the activity change was -8.62%.

In the case of `COCOCCn1cc(CN2CCS(=O)(=O)N(Cc3ccc(-c4ccc(OC)cc4)cc3)C(CC(C)C)C2=O)nn1` (stereo not given), the activity change was -56.9% (active).

In the case of `CC(C)(O)C(=O)NN(C(=O)c1ccccc1)c1cccc(Br)c1`, the activity change was -15.5%.

Take `COc1ccc(C(C(=O)NCc2ccccc2)n2c(=O)c(-c3ccccc3)nc3ccccc32)cc1` (stereo not given): the activity change is -6.01%.

In the case of `Cc1ccc(NC(=O)O/N=C/c2cccc([N+](=O)[O-])c2)cc1`, the activity change is -1.61%.

As for `CC1CN/C(=C\C(=O)c2ccc(Br)cc2)C(=O)N1` (stereo not given), the activity change is -2.3%.

On to `CO/N=C(\N)c1ccc([N+](=O)[O-])cc1`, for which the activity change was -10.8%.

With `CCOc1ccc(CNC(=O)C2CCCN(c3nnc(C)c4c(C)n(-c5ccccc5)nc34)C2)cc1` (stereo not given), the activity change was 17.4%.

Regarding `Cc1ccccc1NC(=O)CSC(=O)c1ccccc1`, the activity change was 22.2%.

With `COCCN(C(=O)C(C)C)c1nnc(-c2ccc(C(C)(C)C)cc2)s1`, the activity change was -83.8% (active).

In the case of `CCN(CC)C(=O)[C@H]1CC(CC(=O)NCc2ccco2)C(=O)N2CCc3c([nH]c4ccccc34)[C@]12C` (stereo not given in full), the activity change was 7.15%.

Consider `CC1(C(=O)NCc2ccccc2)CSCC(=O)N1CCCN1CCOCC1` (stereo not given), for which the activity change was 16.7%.

In the case of `Cc1ccc(Nc2nc(N)nc(CN3CCN(Cc4ccccc4)CC3)n2)cc1Cl`, the activity change was 0%.

Consider `COC(=O)Cn1cc(/C=C/[N+](=O)[O-])c2ccccc21`, for which the activity change is -27.5%.

Take `CCNc1nc(Oc2ccc(C(=O)OC)cc2)nc(N2CCOCC2)n1`: the activity change was 7.61%.

Values taken from PubChem BioAssay AID743279 (National Center for Advancing Translational Sciences (NCATS), 2014).
